Here are results for 21 molecules from PubChem BioAssay (NCATS).

The nature of assay [1]: qHTS for Inhibitors of the Functional Ribonucleoprotein Complex (vRNP) of Lassa (LASV) Arenavirus: Viability assay - alamar blue signal for LASV Primary Screen (AID 1347083; calls by dose curve; tested in HEK293 reporter line; also: nearly all actives have a fitted effect of over 80% in size; also: potency is read from the fitted curve at half-maximal effect). (In general: Quantitative high-throughput screening tests each substance at several concentrations.)
Assay [2] is described as follows: qHTS for Inhibitors of the Functional Ribonucleoprotein Complex (vRNP) of Lymphocytic Choriomeningitis Arenaviruses (LCMV): Viability assay - alamar blue signal for LCMV Primary Screen (AID 1347085; calls by dose curve; tested in HEK293 reporter line; also: nearly all actives have a fitted effect of over 80% in size; also: potency is read from the fitted curve at half-maximal effect).
Assay [3] deals with Nucleoprotein (Lymphocytic choriomeningitis virus (strain Armstrong)) (UniProt P09992). The assay can be described thus: qHTS for Inhibitors of the Functional Ribonucleoprotein Complex (vRNP) of Lymphocytic Choriomeningitis Arenaviruses (LCMV): LCMV Primary Screen - GLuc reporter signal (AID 1347086). Also: nearly all actives have a fitted effect of over 70% in size. Also: potency is read from the fitted curve at half-maximal effect. As to activity change, negative = inhibition: % is scaled to controls: 0 for no effect and ±100 for the full control effect.
Nucleoprotein (Lymphocytic choriomeningitis virus (strain Armstrong)), sequence (P09992 whole entry, looked up): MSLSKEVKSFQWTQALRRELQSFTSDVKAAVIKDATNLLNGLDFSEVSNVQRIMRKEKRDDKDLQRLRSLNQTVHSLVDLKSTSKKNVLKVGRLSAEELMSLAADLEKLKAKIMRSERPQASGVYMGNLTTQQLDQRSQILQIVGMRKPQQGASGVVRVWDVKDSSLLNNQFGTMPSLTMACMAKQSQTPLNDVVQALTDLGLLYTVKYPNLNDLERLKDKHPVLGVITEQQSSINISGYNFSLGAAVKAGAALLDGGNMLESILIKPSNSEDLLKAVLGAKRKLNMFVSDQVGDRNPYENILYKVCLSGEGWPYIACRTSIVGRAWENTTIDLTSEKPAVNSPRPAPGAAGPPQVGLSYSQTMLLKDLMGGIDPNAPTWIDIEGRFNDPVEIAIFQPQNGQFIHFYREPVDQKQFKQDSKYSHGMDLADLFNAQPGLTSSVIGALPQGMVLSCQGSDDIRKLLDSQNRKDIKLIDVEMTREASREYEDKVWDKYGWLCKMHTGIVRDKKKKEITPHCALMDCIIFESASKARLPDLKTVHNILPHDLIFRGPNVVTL
Assay [4] in a line: Confirmatory qHTS for VERO E6 Cytotoxicity Assay: Counterscreen for SARS-CoV-2 CPE Assay (AID 1508605). Also: % is scaled to controls: 0 for no effect and ±100 for the full control effect; nearly all actives have a fitted effect of over 60% in size.
The nature of assay [5]: Cytotoxicity counterscreen for inhibitors of SARS-CoV-2 cell entry (AID 1645845). Also: nearly all actives have a fitted effect of over 50% in size. Also: potency is read from the fitted curve at half-maximal effect. The gist of the method:
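Expi293F/hACE2 cells seeded overnight; cpd pin-transferred in DMSO, 1 h preincubation, + media, 48 h 37 C 5% CO2; ATPLite 1step luminescence; normalized to cells and no cells.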
On the technique in general: The purpose of a counterscreen is to sort out artefacts and off-target activity.

Assay [6] can be described thus: Validation screen for inhibitors of Lassa infection (AID 463096). Also: potency is read from the fitted curve at half-maximal effect. As to activity change, negative = inhibition: % is scaled to controls: 0 for no effect and ±100 for the full control effect.
The nature of assay [7]: Inducers of the Endoplasmic Reticulum Stress Response (ERSR) in human glioma: Validation (AID 504836; active = well fitted curve in the direction sought with a large enough effect; an effect the other way counts as inactive or inconclusive; also: 0% is about no effect). An outline of the steps:
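Stably transfected U87-MG human glioma cells carrying a GRP78-based luminescent sensor were seeded at 1000 cells/well, pin-dosed with compounds and incubated 16 h. Luciferase reagent was then added, and end-point luminescence was read after 10 min at room temperature.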

In assay [8] the target is Alpha-galactosidase (Coffea arabica) (UniProt Q42656). Description: Counterscreen for Glucocerebrosidase Inhibitors: qHTS Assay for Coffee Bean alpha-Galactosidase at pH 4.5 (AID 957; active = well fitted curve in the direction sought with a large enough effect; an effect the other way counts as inactive or inconclusive;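 also: plate controls were enzyme alone for no effect and no enzyme for full effect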). An outline of the steps: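 Coffee bean enzyme (2 nM) with 80 uM 4-methylumbelliferyl alpha-D-galactopyranoside in 50 mM citric acid, 0.005% Tween-20, pH 4.5, 20 min at room temperature; compounds 0.7 nM–77 uM. Stopped at pH 10, fluorescence 365/440 nm; AC50 from Hill fits.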
Alpha-galactosidase (Coffea arabica), sequence (Q42656 whole entry, looked up): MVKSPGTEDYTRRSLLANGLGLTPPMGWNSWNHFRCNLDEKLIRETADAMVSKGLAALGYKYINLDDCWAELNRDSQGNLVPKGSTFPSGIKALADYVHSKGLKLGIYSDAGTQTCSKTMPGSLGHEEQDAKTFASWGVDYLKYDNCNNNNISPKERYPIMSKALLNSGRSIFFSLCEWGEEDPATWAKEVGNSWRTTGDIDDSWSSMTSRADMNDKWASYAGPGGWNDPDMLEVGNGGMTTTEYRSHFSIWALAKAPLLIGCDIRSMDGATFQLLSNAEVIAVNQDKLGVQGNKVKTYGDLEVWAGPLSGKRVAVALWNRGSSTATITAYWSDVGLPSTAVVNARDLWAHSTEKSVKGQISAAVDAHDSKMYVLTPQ

Assay [9] shares this target. Description: Counterscreen for Glucocerebrosidase Inhibitors: qHTS Assay for Coffee Bean alpha-Galactosidase at pH 5.9 (AID 998; active = well fitted curve in the direction sought with a large enough effect; an effect the other way counts as inactive or inconclusive;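 also: plate controls were uninhibited enzyme for no effect and no-enzyme basal signal for full effect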). The gist of the method:
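Green coffee bean enzyme (2 nM final) was incubated with compounds (0.7 nM–77 uM) and 4-methylumbelliferyl alpha-D-galactopyranoside (80 uM) in citrate buffer pH 5.9, 20 min at room temperature. High-pH stop; fluorescence 365/440 nm; AC50 from Hill fits.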

Assay [10] deals with Cytochrome P450 3A4 (Homo sapiens) (UniProt P08684). The assay can be described thus: qHTS Assay for Inhibitors and Substrates of Cytochrome P450 3A4 (AID 884; active = well fitted curve in the direction sought with a large enough effect; an effect the other way counts as inactive or inconclusive; also: potency is read from the fitted curve at half-maximal effect; nearly all actives have a fitted effect of over 50% in size). An outline of the steps: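 20 nM human CYP3A4 with 25 uM Luciferin-PPXE (at KM) in 200 mM KPO4, preincubated 10 min with compound; NADPH regeneration started a 60 min RT reaction. Luciferin detected by luminescence, normalized to 57 uM ketoconazole as full inhibition.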
Cytochrome P450 3A4 (Homo sapiens), sequence (P08684 whole entry, looked up): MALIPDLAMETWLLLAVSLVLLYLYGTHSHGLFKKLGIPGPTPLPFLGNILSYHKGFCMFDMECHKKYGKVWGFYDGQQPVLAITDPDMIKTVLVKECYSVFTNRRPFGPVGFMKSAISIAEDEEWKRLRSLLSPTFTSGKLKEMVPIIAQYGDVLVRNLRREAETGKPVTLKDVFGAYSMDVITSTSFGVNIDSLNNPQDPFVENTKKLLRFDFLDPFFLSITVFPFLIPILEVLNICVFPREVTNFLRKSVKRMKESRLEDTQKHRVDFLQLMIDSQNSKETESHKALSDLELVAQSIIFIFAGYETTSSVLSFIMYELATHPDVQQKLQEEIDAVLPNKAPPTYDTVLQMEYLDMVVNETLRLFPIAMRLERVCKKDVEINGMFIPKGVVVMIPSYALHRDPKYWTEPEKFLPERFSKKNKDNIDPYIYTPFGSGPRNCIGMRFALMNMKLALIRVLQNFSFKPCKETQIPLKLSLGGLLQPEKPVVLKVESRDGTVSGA

Assay [11] has the same target. Description: qHTS Assay for Activators of Cytochrome P450 3A4 (AID 885; active = well fitted curve in the direction sought with a large enough effect; an effect the other way counts as inactive or inconclusive; also: nearly all actives have a fitted effect of over 65% in size). The gist of the method:
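Quantitative HTS format: compounds preincubated with 20nM human CYP3A4 and Luciferin-PPXE substrate at KM, reaction started by NADPH regeneration, stopped after 60 min, luciferase luminescence read 20 min later.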

Assay [12] is described as follows: Primary qHTS to identify inhibitors of SARS-CoV-2 cell entry (AID 1645846). Also: nearly all actives have a fitted effect of over 45% in size. Also: potency is read from the fitted curve at half-maximal effect. To be noted: activity change, negative = inhibition: at 57.1 µM (top of the series) unless noted. The gist of the method:
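HEK293-ACE2 (Expi293F, stable hACE2), 1500 cells/well, o/n 37C; cpd 23 nL pin, 1 h; MLV-PP w/ SARS-CoV-2-S (Wuhan-Hu-1, Δ19 C-term); 48 h 37C; Bright-Glo luminescence; normalized vs S-PP and bald PP.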

Assay [13] in a line: Confirmatory qHTS for activators (rescue) of SARS-CoV-2 Cytopathic Effect (CPE) (AID 1508606). Also: potency is read from the fitted curve at half-maximal effect; nearly all actives have a fitted effect of over 70% in size.

Results filed as inconclusive are left out. Activity calls are given as the source filed them. Unless noted, calls follow the shape of the full dose curve.

For the molecule `NC(=O)c1cccc(-c2cc(Nc3ccc(OC(F)(F)F)cc3)ncn2)c1`, the Potency result in [1], in assay [2], in [3] and in assay [4] was “inactive” throughout. Further, the Potency in [5] was 22400 nM (active).

As for `CO[C@H]1C[C@@H]2CC[C@@H](C)[C@@](O)(O2)C(=O)C(=O)N2CCCC[C@@H]2C(=O)O[C@H]([C@H](C)C[C@@H]2CC[C@H](OC(=O)C(C)(CO)CO)[C@H](OC)C2)CC(=O)[C@H](C)C=C(C)[C@@H](O)[C@@H](OC)C(=O)[C@H](C)C[C@H](C)C=CC=CC=C1C`, the Potency in assay [1] was 12.2 nM (active); in [2], 27.3 nM (active); in assay [3], 15.3 nM (active).

With `Cc1cnc(Nc2ccc(N3CCN(C)CC3)cc2)nc1Nc1cccc(S(=O)(=O)NC(C)(C)C)c1`, the Potency is 3850 nM (active) in assay [1], 30600 nM (active) in [2] and 30600 nM (active) in assay [3].

In the case of `CCC1(O)CC2CN(CCc3c([nH]c4ccccc34)[C@@](C(=O)OC)(c3cc4c(cc3OC)N(C)C3[C@]45CCN4CC=C[C@@](CC)([C@@H](OC(C)=O)[C@]3(O)C(=O)OC)[C@H]45)C2)C1` (stereo partly drawn), the Potency is 15800 nM (active) in assay [6], 447 nM (active) in assay [1], 224 nM (active) in [2] and 708 nM (active) in assay [3]. Moreover, in assay [7], the call was inactive.

As for `COc1ccc2c(c1OC)C(=O)OC2[C@H]1c2c(cc3c(c2OC)OCO3)CCN1C` (stereo partly drawn), the outcome in assay [8] and in [9] was inactive. Moreover, the results for the Potency in [1], in assay [2] and in assay [3] were 1530 nM (active), 1530 nM (active) and 1370 nM (active), respectively. The Potency entry in [5] is “inactive”.

As to `CC[C@@]1(O)C(=O)OCc2c1cc1n(c2=O)Cc2cc3cc(O)ccc3nc2-1`, the Potency was 12600 nM (active) in [10], 685 nM (active) in [1], 968 nM (active) in [2] and 1370 nM (active) in assay [3]. For the same molecule, the Potency result in [11] was “inactive”. The activity change, negative = inhibition in assay [12] was -96.4%.

Consider `Cn1cc(CNCC2CCN(c3ncc(C(=O)NO)cn3)CC2)c2ccccc21`, for which the Potency in assay [1] was 685 nM (active); in [2], 485 nM (active); in [3], 1530 nM (active). In [12], the Potency result was “inactive”.

Turning to `CC(=O)ON=C1C(c2c(O)[nH]c3cc(Br)ccc23)=Nc2ccccc21`, the Potency in assay [1] is 1930 nM (active). In addition, the Potency entry in [2] and in assay [3] was “inactive” throughout.

Turning to `FC(F)(F)c1ccc(Nc2nc3ccc(Oc4ccnc(-c5ncc(C(F)(F)F)[nH]5)c4)cc3[nH]2)cc1`, the Potency in assay [1] was 6110 nM (active); in assay [2], 1370 nM (active); in assay [3], 3850 nM (active); in assay [12], 31600 nM (active).

With `CNC(=O)CN1CCC(Oc2cc3c(Nc4cccc(Cl)c4F)ncnc3cc2OC)CC1`, the Potency is 76.9 nM (active) in assay [1], 30.6 nM (active) in [2] and 38.5 nM (active) in assay [3]. The Potency entry in [5] was “inactive”. Further, the activity change, negative = inhibition in assay [12] was -16.1%.

On to `CCc1c2c(nc3ccc(O)cc13)-c1cc3c(c(=O)n1C2)COC(=O)[C@]3(O)CC`, for which the Potency in assay [1] is 109 nM (active); in assay [2], 243 nM (active); in [3], 217 nM (active). Further, the activity change, negative = inhibition in assay [12] was -97.1%.

In the case of `C[C@@H]1[C@H](O)[C@@H](C)C=CC=CC=CC=CC=CC=CC=C[C@H](O[C@@H]2O[C@H](C)[C@H](O)[C@H](N)[C@@H]2O)C[C@@H]2O[C@](O)(C[C@@H](O)C[C@@H](O)[C@H](O)CC[C@@H](O)C[C@@H](O)CC(=O)O[C@H]1C)C[C@H](O)[C@@H]2C(=O)O`, the Potency in [1] was 10900 nM (active); in [2], 8630 nM (active); in assay [3], 4850 nM (active).

For `Cc1nc(NC(=O)N2CCC[C@@H]2C(N)=O)sc1-c1ccnc(C(C)(C)C(F)(F)F)c1`, the Potency in [1] is 10900 nM (active). The Potency entry in [2] and in [3] was “inactive” throughout.

As to `CCC[C@H](Nc1nc(-c2ccc(NC(=O)NCC)c(OC)c2)ncc1C)c1cccnc1`, the Potency is 38.5 nM (active) in [1], 48.5 nM (active) in assay [2] and 109 nM (active) in assay [3]. The activity change, negative = inhibition in [12] is -93.9%.

Take `O=C(C=CC#Cc1cccc(NS(=O)(=O)c2ccccc2)c1)NO`: the Potency in assay [1] is 13700 nM (active); in assay [2] it was 6850 nM (active); in [3] it was 12200 nM (active).

With `N#Cc1c(C2CCNCC2)cc(-c2c(O)cccc2OCC2CC2)nc1N`, the Potency was 19300 nM (active) in assay [1]; 8630 nM (active) in assay [2]; 5440 nM (active) in assay [3]; 11200 nM (active) in assay [13]; 7940 nM (active) in assay [5]. Moreover, in assay [4], the Potency entry was “inactive”.

Regarding `COc1cc2cc(c1Cl)N(C)C(=O)CC(OC(=O)C(C)N(C)C(C)=O)C1(C)OC1C(C)C1CC(O)(NC(=O)O1)C(OC)C=CC=C(C)C2` (stereo not drawn), the Potency entry in assay [1], in assay [2] and in assay [3] was “inactive” in each case.

For `O=c1cc(N2CCOCC2)oc2c(-c3ccccc3)cccc12`, the outcome in [8], in assay [9] and in [7] was inactive. Further, the Potency result in assay [6], in [2], in [3] and in assay [5] was “inactive” throughout. In [1], the Potency was 15300 nM (active). For the same molecule, the activity change, negative = inhibition in assay [12] was -24.5%.

Turning to `C=CC1CN2CCC1CC2c1[nH]c2ccccc2c1CCO` (stereo not drawn), the Potency entry in assay [1], in assay [2] and in [3] was “inactive” each time.

With `C#C[C@]1(O)CC[C@@H]2[C@@H]3CCc4cc(O)ccc4[C@H]3CC[C@@]21C`, the Potency in [1] was 6850 nM (active); in assay [2], 3060 nM (active); in assay [3], 2170 nM (active).

Regarding `CCC(C=C[C@@H]1OC(=O)C=C[C@H]1C)=C[C@H](C)CC=CC(C)=C[C@@H](C)C(=O)[C@@H](C)[C@H](O)[C@@H](C)CC(C)=CC(=O)O`, the figures for the Potency in assay [1], in assay [2] and in [3] were 114 nM (active), 144 nM (active) and 203 nM (active), respectively.
